{"source": "PubChem BioAssay AID488896", "about": "(Broad Institute, 2010)", "note": "In all, about 320,000 compounds went through this assay and about 3,100 (0.97%) were called active. This excerpt belongs to a sample that is enriched for actives. A number with no mark means an inactive call.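 How the source made its calls: active means mean replicate inhibition of at least 70% and a set share of replicates each scoring 70 or more; inconclusive means meets just one of the two criteria; inactive means fails both criteria.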", "data": [{"biological_target": "Scavenger receptor class B member 1 (Mus musculus) (UniProt Q61009)", "sequence (Q61009 whole entry, looked up)": "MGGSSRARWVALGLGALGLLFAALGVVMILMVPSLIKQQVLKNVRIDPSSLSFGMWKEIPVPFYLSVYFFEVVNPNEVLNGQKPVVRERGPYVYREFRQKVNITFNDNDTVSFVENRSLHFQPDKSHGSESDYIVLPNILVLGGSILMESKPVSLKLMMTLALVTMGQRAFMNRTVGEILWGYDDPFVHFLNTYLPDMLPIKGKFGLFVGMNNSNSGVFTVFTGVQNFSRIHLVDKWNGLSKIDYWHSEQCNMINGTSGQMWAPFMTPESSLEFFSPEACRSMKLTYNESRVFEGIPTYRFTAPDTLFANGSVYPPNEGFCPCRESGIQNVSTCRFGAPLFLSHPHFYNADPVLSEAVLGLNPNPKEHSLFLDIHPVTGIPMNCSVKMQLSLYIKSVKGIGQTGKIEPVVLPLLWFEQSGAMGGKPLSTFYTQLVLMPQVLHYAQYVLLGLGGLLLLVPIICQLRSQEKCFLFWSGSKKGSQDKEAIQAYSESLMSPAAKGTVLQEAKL", "assay": "mouse SR-BI DiI-HDL uptake blockers – ldlA[mSR-BI] cells, fluorescence, single point, primary screen (AID 488896);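 further: 0% = median of neutral control wells and 100% = median of positive control wells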", "conditions": "ldlA[mSR-BI] CHO cells, 3 h, at 12.5 µM, stronger effect = higher value", "values": [{"smiles": "CC(C)OCCCNC(=O)c1ccc(C2SCC(=O)N2Cc2ccco2)cc1", "note": "(stereo not drawn)", "inhibition": "75.6% (active)"}, {"smiles": "O=C(O)c1ccc(/C=N/NC(=O)c2ccc(Br)cc2)cc1", "inhibition": "-48.4%"}, {"smiles": "O=C(c1ccc2c(c1)C(=O)N(Cc1ccncc1)C2=O)N1CCN(S(=O)(=O)c2ccc(OC(F)(F)F)cc2)CC1", "inhibition": "-23.1%"}, {"smiles": "Cc1cc([N+](=O)[O-])ccc1NC(=O)c1ccc(NC(=O)C(C)C)cc1", "inhibition": "74.9% (active)"}, {"smiles": "COc1cccc(/C=C2\\SC(=N)N(c3ccc(F)cc3)C2=O)c1", "inhibition": "80.3% (active)"}, {"smiles": "c1ccc(C(=NNc2nc3ccccc3s2)c2ccccn2)cc1", "inhibition": "40.5%"}, {"smiles": "CCOc1cc2ccccc2cc1C(=O)Nc1ccccn1", "inhibition": "58.6%"}, {"smiles": "Cc1c[n+]([O-])ccc1[N+](=O)[O-]", "inhibition": "4.11%"}, {"smiles": "Cc1cc([N+](=O)[O-])ccc1NS(=O)(=O)c1ccccc1", "inhibition": "-11.2%"}, {"smiles": "O=C(Oc1ccccc1Cl)c1ccc(N2CCOCC2)c([N+](=O)[O-])c1", "inhibition": "1.4%"}, {"smiles": "COc1ccc(Cl)cc1NC(=O)c1oc(C)nc1C", "inhibition": "10.4%"}, {"smiles": "COc1ccc2nc(NC(=O)c3ccc(Br)s3)sc2c1", "inhibition": "55.7%"}, {"smiles": "CCc1ccc(C(=O)C(C)OC(=O)CN2C(=O)NC3(CCCC3)C2=O)cc1", "note": "(stereo not drawn)", "inhibition": "-13.5%"}, {"smiles": "CCOc1ccc(Nc2nc(Cl)nc(N3CCN(c4ccc(OC)cc4)CC3)n2)cc1", "inhibition": "73.8% (active)"}, {"smiles": "CC(C)CN(C(=O)COC(=O)c1ccc(Cl)c(N)c1)c1c(N)n(Cc2ccccc2)c(=O)[nH]c1=O", "inhibition": "21.7%"}, {"smiles": "COc1ccc(-c2nn(-c3ccccc3)cc2/C=N/Nc2ccccn2)cc1OC", "inhibition": "50.1%"}, {"smiles": "N#C/C(=C\\c1ccccc1C(F)(F)F)C(=O)Nc1ccccc1F", "inhibition": "-32.2%"}, {"smiles": "CC1=CC(C)(C)N(C(=O)CSc2nccn2C)c2cc(C)ccc21", "inhibition": "-2.67%"}, {"smiles": "O=C(CCC(=O)N1CCN(S(=O)(=O)c2ccc(Cl)cc2)CC1)NCc1cccc(C(F)(F)F)c1", "inhibition": "-6.5%"}, {"smiles": "COc1ccc(CCC(=O)Nc2ccc(Cl)c(S(=O)(=O)N3CCOCC3)c2)cc1OC", "inhibition": "60.3%"}, {"smiles": "CCN(CC)CCCC(C)n1c2nc(=O)[nH]c(=O)c-2nc2cc(Cl)ccc21", "note": "(stereo not drawn)", "inhibition": "9.9%"}, {"smiles": "COc1ccccc1C(=O)c1ccccc1C(=O)c1ccccc1", "inhibition": "6.29%"}, {"smiles": "CCCOC(=O)c1[nH]c2c(c1C)C(=O)CC(c1cc(OC)c(OC)c(OC)c1)C2", "note": "(stereo not drawn)", "inhibition": "81.3% (active)"}, {"smiles": "CCOc1ccc(N/C=C/C(=O)c2ccccc2)cc1", "inhibition": "-1.21%"}, {"smiles": "Cc1ccccc1OCC(=O)Nc1ccc(N2CCN(C(=O)C(C)C)CC2)c(Cl)c1", "inhibition": "72% (active)"}, {"smiles": "O=C(O)c1ccccc1C(=O)Nc1nc(-c2ccccc2)cs1", "inhibition": "-7.75%"}, {"smiles": "CCOc1ccc2nc(NC(=O)c3cc([N+](=O)[O-])ccc3N3CCOCC3)sc2c1", "inhibition": "78.1% (active)"}, {"smiles": "COc1cc(/C=C/CNC[C@H]2O[C@@H](n3cnc(C(N)=O)n3)[C@H](O)[C@@H]2O)ccc1O", "inhibition": "-8.12%"}, {"smiles": "Cc1cc(N2CCCC2)ccc1NC(=O)COc1ccc(Cl)cc1", "inhibition": "75.9% (active)"}, {"smiles": "Cc1cccc(NC(=S)N2CCC(C(=O)c3ccc(F)cc3)CC2)c1", "inhibition": "14.1%"}, {"smiles": "CC(=O)N1CCN(C(=O)c2cc(-c3ccc(Cl)s3)nc3ccccc23)CC1", "inhibition": "33.7%"}, {"smiles": "CCCCC(=O)Nc1ccccc1N1CCN(c2ccc(F)cc2)CC1", "inhibition": "34%"}, {"smiles": "O=C1CC(C(=O)O)NC(=S)N1", "note": "(stereo not drawn)", "inhibition": "-3.49%"}, {"smiles": "C[C@]12CCC(=O)C=C1C=CC1C2CC[C@@]2(C)C1CC[C@@]21CCC(=O)O1", "note": "(stereo partly drawn)", "inhibition": "-3.73%"}, {"smiles": "Cn1cc(C2OC(=O)c3ccccc32)c2ccccc21", "note": "(stereo not drawn)", "inhibition": "3.47%"}, {"smiles": "O=C(O)/C=C\\C(=O)Nc1ccc(OCc2ccccc2)cc1", "inhibition": "-11.2%"}, {"smiles": "COc1cccc(N(CC(=O)NC2CCCC2)C(=O)CCCC(=O)Nc2ccccn2)c1", "inhibition": "21.1%"}, {"smiles": "Cc1nc(-c2ccc(F)cc2)c(CC(=O)N(C)CC(=O)Nc2c(C)cccc2C)s1", "inhibition": "-10.6%"}, {"smiles": "C/C(=N/NC(=O)c1ccc(NC(=O)c2ccc(F)cc2)cc1)c1ccccc1", "inhibition": "88.8% (active)"}, {"smiles": "COc1ccc(Nc2nc(-c3cccnc3)nc3ccccc23)cn1", "inhibition": "31.9%"}, {"smiles": "Cc1ccc(S(=O)(=O)N2CCN(C(=O)c3cc(S(=O)(=O)N4CCOCC4)ccc3F)CC2)cc1", "inhibition": "-4.26%"}, {"smiles": "O=C(NNc1nc(N2CCCC2)nc(N2CCCC2)n1)c1ccccc1", "inhibition": "-25.2%"}, {"smiles": "CCCCN1C(=O)/C(=C/C=C2/C=Cc3ccccc3N2CC)SC1=S", "inhibition": "146% (active)"}, {"smiles": "CC1=NN(C(=O)c2ccc(Br)cc2)C(O)(c2ccccc2)C1", "note": "(stereo not drawn)", "inhibition": "88.2% (active)"}, {"smiles": "CCOc1ccc(C(C)=O)cc1COC(=O)CNC(=O)c1cccs1", "inhibition": "72.6% (active)"}, {"smiles": "Cc1ccc(Cn2c(C)c3cnn(CC(=O)NCCN4CCOCC4)c(=O)c3c2C)cc1", "inhibition": "22.1%"}, {"smiles": "CCC1([N+](=O)[O-])COC(c2ccc(C)cc2)OC1", "note": "(stereo not drawn)", "inhibition": "-12.8%"}, {"smiles": "CC(Nc1ccc([N+](=O)[O-])cc1[N+](=O)[O-])c1ccccc1", "note": "(stereo not drawn)", "inhibition": "21.4%"}, {"smiles": "COc1ccc2sc(-c3ccc(N(C)C)cc3)c(-c3ccc4cc[nH]c4c3)c2c1", "inhibition": "85% (active)"}, {"smiles": "O=C(CSc1nnc(-c2c[nH]c3ccccc23)n1-c1ccc(F)cc1)NCc1ccco1", "inhibition": "20.6%"}, {"smiles": "COc1ccc(-n2c(SCC(=O)NCc3ccco3)nnc2-c2c[nH]c3ccccc23)cc1", "inhibition": "71.4% (active)"}, {"smiles": "c1ccc2c(c1)OC1OC2Oc2ccccc21", "inhibition": "-7.46%"}, {"smiles": "CSc1ncnc2c1ncn2CC(=O)C1CCC2C3CCC4=CC(=O)CCC4(C)C3CCC12C", "note": "(stereo not drawn)", "inhibition": "-12.4%"}, {"smiles": "COc1ccc(C(=O)N(C)Cc2ccc(OC)c(OC)c2OC)cc1S(=O)(=O)N1CCOCC1", "inhibition": "-8.86%"}, {"smiles": "O=C(NCc1ccccc1)c1cccc(NC(=O)C2CCCCC2)c1", "inhibition": "0.488%"}, {"smiles": "CCCN(CCC)S(=O)(=O)c1cc2c(cc1Br)CCN2C(=O)CC", "inhibition": "7.1%"}, {"smiles": "CCCCN1CC(CO)Oc2cccc(F)c2S1(=O)=O", "note": "(stereo not drawn)", "inhibition": "-10.7%"}, {"smiles": "O=C(Nc1ccccc1Cl)c1ccccc1S(=O)(=O)c1ccccc1[N+](=O)[O-]", "inhibition": "4.02%"}, {"smiles": "Cc1nc(-c2ccc(Cl)cc2)sc1C(=O)NN", "inhibition": "25.2%"}, {"smiles": "Cn1c(=S)sc2ccc3ccccc3c21", "inhibition": "5.87%"}, {"smiles": "O=S(=O)(O)c1cc2onnc2c2ccccc12", "inhibition": "-15.5%"}, {"smiles": "O=C(Cc1ccc(NC(=O)C2CCCN(C(=O)CCc3ccccc3)C2)cc1)Nc1ccc(C(=O)N2CCOCC2)cc1", "note": "(stereo not drawn)", "inhibition": "58.6%"}, {"smiles": "O=C(O)C(=Cc1ccccc1[N+](=O)[O-])c1ccccc1", "inhibition": "0.653%"}, {"smiles": "CCOc1cc(/C=N/NC(=O)c2cccc(S(=O)(=O)N3CCOCC3)c2)ccc1OCC(=O)N(C)C", "inhibition": "23.7%"}, {"smiles": "CC(=O)Oc1ccc(OC(C)=O)c2c1C1C=CC2CC1", "inhibition": "-21.7%"}, {"smiles": "CCOc1ccc(NC(=O)CN(C)C(=O)Cc2sc(C)nc2-c2ccc(F)cc2)cc1OCC", "inhibition": "73.5% (active)"}, {"smiles": "O=C(OCCOc1ccccc1F)c1cc(S(=O)(=O)N2CCOCC2)ccc1F", "inhibition": "12.6%"}, {"smiles": "CN(C)c1ccc(CSc2ccccc2)cc1", "inhibition": "-8.91%"}, {"smiles": "O=C(N/N=C/c1ccccc1O)/C(=C/c1ccccc1)CCO", "inhibition": "24.8%"}, {"smiles": "NNc1cccc(C=Cc2ccccc2)cc1=O", "inhibition": "16.6%"}, {"smiles": "COc1ccc(OC)c(NC(=O)c2cccc(S(=O)(=O)N3CCN(C(C)=O)CC3)c2)c1", "inhibition": "10.1%"}, {"smiles": "O=C(Nc1ccccc1C(=O)O)c1cc(S(=O)(=O)N2CCCCC2)cs1", "inhibition": "-2.98%"}, {"smiles": "O=C1Nc2ccc(Br)cc2/C1=N/N=C/C1=C(N2CCOCC2)C(=C\\c2ccccc2)/CC1", "inhibition": "147% (active)"}, {"smiles": "O=C(N/N=C/c1cc(Cl)cc([N+](=O)[O-])c1O)C(O)(c1ccccc1)c1ccccc1", "inhibition": "77.8% (active)"}, {"smiles": "O=C(NCCCN1CCOCC1)c1ccc(N2CCCC2)c([N+](=O)[O-])c1", "inhibition": "-14.3%"}, {"smiles": "O=C(Cc1ccc(NC(=O)C2CCCN(C(=O)C3CCCCC3)C2)cc1)Nc1cccc(C(=O)N2CCCCC2)c1", "note": "(stereo not drawn)", "inhibition": "43.2%"}, {"smiles": "CC(C=Cc1ccccc1)=NNS(=O)(=O)c1ccc([N+](=O)[O-])cc1", "inhibition": "-6.47%"}, {"smiles": "COc1ccc2sc(-c3ccc(S(C)(=O)=O)cc3)c(-c3ccc(C(N)=O)cc3)c2c1", "inhibition": "54.1%"}, {"smiles": "CCCC(=O)N(CCN1CCOCC1)c1nc2ccc(OCC)cc2s1", "inhibition": "40.2%"}, {"smiles": "O=C(NN=C1CCC(=NNC(=O)c2cccnc2)CC1)c1cccnc1", "inhibition": "-14%"}, {"smiles": "O=C(O)c1ccc(OCC2CCCO2)cc1", "note": "(stereo not drawn)", "inhibition": "-17.3%"}, {"smiles": "CN(C)CCNC(=O)c1ccc(Cl)c2cc3ccccc3nc12", "inhibition": "-8.43%"}, {"smiles": "COc1cc2[nH]c(O)c(C=O)c2cc1OC", "inhibition": "-52%"}, {"smiles": "COc1cccc(C(=O)NNC(=O)c2cccc(F)c2)c1", "inhibition": "-14.2%"}, {"smiles": "N#CC1=C(N)Oc2cc(N)ccc2C1c1ccccc1", "note": "(stereo not drawn)", "inhibition": "-23.9%"}, {"smiles": "Cc1ccc(C)c(N2CCN(C(=O)CCCn3c(=O)c4cccn4c4cccnc43)CC2)c1", "inhibition": "84.4% (active)"}, {"smiles": "Nc1ncnc2c1cnn2C1CC(O)C(CO)O1", "note": "(stereo not drawn)", "inhibition": "-3.29%"}, {"smiles": "COc1ccc2c(c1)c(=Cc1ccc(N(C)C)cc1)c1cc(-c3ccccc3)[n+](C)n12", "inhibition": "-63.4%"}, {"smiles": "COc1cccc(/C=N/Nc2ccc(S(=O)(=O)Nc3ccccc3C(=O)O)cc2[N+](=O)[O-])c1O", "inhibition": "-4.5%"}, {"smiles": "Cc1cc(NC(=O)c2cc3ccccc3o2)no1", "inhibition": "-18.7%"}, {"smiles": "CC(C)(C)c1cc(C(=O)NN)n(Cc2ccc(Cl)cc2Cl)n1", "inhibition": "80.1% (active)"}, {"smiles": "Cc1nc(Cl)cc(N/N=C/c2ccccc2)n1", "inhibition": "15.7%"}, {"smiles": "Cc1cccc(NC(=O)Nc2ccc(OCc3ccccc3)cc2)n1", "inhibition": "17.6%"}]}]}
